Experimental findings from PubChem BioAssay (NCI) are described below.

This is part of a sample that, as a whole, favours compounds with a hit. Of some 83,000 tested, about 20% had one in any assay.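 Cells were grown in 96-well plates and exposed to the test compound at a single concentration for 48 hours; results are reported as percent growth, with values below 10 considered active.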 Unmarked numbers belong to inactive results. Calls of active or inactive are those of the source.

Test systems include SK-MEL-2 melanoma; EKVX NSCLC; SN12C renal; UO-31 renal; TK-10 renal; ACHN renal; CAKI-1 renal; A498 renal; CCRF-CEM leukemia; MOLT-4 leukemia; SR leukemia; RPMI-8226 leukemia; OVCAR-8 ovarian; OVCAR-5 ovarian; OVCAR-4 ovarian; SK-OV-3 ovarian; IGROV1 ovarian; OVCAR-3 ovarian; HS 578T breast; NCI/ADR-RES ovarian.
Holding throughout (assay): NCI-60 one-dose screen, 48 h (100 = growth as untreated, 0 = no growth, -100 = all killed)
What all share (conditions): 10 µM unless noted

For the compound `C[C@@H]1C[C@@H]([C@@H](CC2CC(=O)NC(=O)C2)OC(=O)CC(=O)c2ccccc2)C(=O)[C@@H](C)C1`, the growth was 12.5% in the assay with SK-MEL-2 melanoma; 11.4% with EKVX NSCLC; 8.23% (active) in the assay with SN12C renal; -10.2% (active) in the assay with UO-31 renal; 3.61% (active) with TK-10 renal; 7.54% (active) with ACHN renal. Besides, the growth with CAKI-1 renal was -2.54% (active); in the assay with A498 renal, 16.7%; in the assay on CCRF-CEM leukemia, 15.4%; in the assay with MOLT-4 leukemia, 9.81% (active); with SR leukemia it was 31.1%; in the assay on RPMI-8226 leukemia, 17.4%. The growth is 12.5% in the assay on OVCAR-8 ovarian; 16.8% in the assay on OVCAR-5 ovarian; 20.2% with OVCAR-4 ovarian; -3.27% (active) in the assay on SK-OV-3 ovarian; -10.4% (active) with IGROV1 ovarian; 19.4% in the assay on OVCAR-3 ovarian. The growth in the assay with HS 578T breast is 19.4%; with NCI/ADR-RES ovarian, 10.3%.

As to `O=c1[nH]c(SCc2ccccc2)nc2nc(Nc3ccc(NC(=S)Nc4ccccc4)cc3)nc(-c3ccc(O)cc3O)c12`, the growth in the assay on SK-MEL-2 melanoma was 87.8%; in the assay on EKVX NSCLC, 95.9%; in the assay with SN12C renal, 88%; in the assay on UO-31 renal it was 107%; in the assay with TK-10 renal it was 133%; with ACHN renal it was 89.5%. The growth in the assay with CAKI-1 renal was 101%; in the assay with A498 renal, 108%; in the assay with CCRF-CEM leukemia it was 94.5%; in the assay with MOLT-4 leukemia, 93%; in the assay with SR leukemia, 54.8%; with RPMI-8226 leukemia it was 96.5%. For the same compound, the growth with OVCAR-8 ovarian is 108%; with OVCAR-5 ovarian, 87.5%; in the assay on OVCAR-4 ovarian, 100%; in the assay on SK-OV-3 ovarian, 91.4%; with OVCAR-3 ovarian it was 81.1%; in the assay on HS 578T breast it was 107%.

On to `O=C(N/N=C/c1ccc(Cl)cc1Cl)c1ccccc1Nc1cccc(C(F)(F)F)c1`, for which the growth with SK-MEL-2 melanoma is 54.9%; in the assay on EKVX NSCLC, -27.9% (active); in the assay on SN12C renal, 53.3%; in the assay on UO-31 renal, 25.7%; in the assay with TK-10 renal, 106%; in the assay with ACHN renal it was 35.9%. Moreover, the growth in the assay with CAKI-1 renal was 55.5%; in the assay on A498 renal, -7.44% (active); in the assay with CCRF-CEM leukemia, 32.4%; in the assay on MOLT-4 leukemia, 55.8%; in the assay with SR leukemia, 56.3%; in the assay with RPMI-8226 leukemia, 58.4%. Also, the growth with OVCAR-8 ovarian was 71.6%; with OVCAR-5 ovarian, 85.6%; with OVCAR-4 ovarian it was 65.6%; with SK-OV-3 ovarian it was 97.4%; in the assay on IGROV1 ovarian, 43.8%; in the assay with OVCAR-3 ovarian, 53.3%. Moreover, the growth is 49.3% in the assay on HS 578T breast and 73.4% in the assay on NCI/ADR-RES ovarian.

For `O=C(C(=O)c1cc(Br)ccc1O)c1cc(Br)ccc1O`, the growth in the assay with SK-MEL-2 melanoma is 28.4%; with EKVX NSCLC, 88.2%; with SN12C renal, 59.4%; in the assay with UO-31 renal, 24.8%; with TK-10 renal, 61.4%; in the assay on ACHN renal, 55.8%. Moreover, the growth in the assay on CAKI-1 renal is 50%; in the assay on A498 renal, 93.5%; in the assay on CCRF-CEM leukemia, 53.2%; in the assay with MOLT-4 leukemia, 37.6%; with SR leukemia it was 24.3%; in the assay with RPMI-8226 leukemia, 16.6%. For the same compound, the growth is 64.2% with OVCAR-8 ovarian; 93.4% in the assay with OVCAR-5 ovarian; 42.2% in the assay with OVCAR-4 ovarian; 79.6% in the assay on SK-OV-3 ovarian; 32.3% in the assay with IGROV1 ovarian; 15.9% in the assay with OVCAR-3 ovarian. In addition, the growth in the assay on HS 578T breast is 38.8%; in the assay on NCI/ADR-RES ovarian, 32.8%.

Turning to `c1ccc(N2c3nc4ccccc4cc3Sc3cc4ccccc4nc32)nc1`, the growth is 39.4% in the assay on SK-MEL-2 melanoma; 68.9% in the assay on EKVX NSCLC; 76.1% with SN12C renal; 26.9% with UO-31 renal; 114% in the assay on TK-10 renal; 92% with ACHN renal. Moreover, the growth in the assay with CAKI-1 renal is 69%; in the assay with A498 renal, 73.2%; in the assay on CCRF-CEM leukemia, 87.5%; in the assay on MOLT-4 leukemia it was 78%; in the assay with SR leukemia, 77.7%; in the assay on RPMI-8226 leukemia it was 80.9%. In addition, the growth in the assay with OVCAR-8 ovarian is 88.8%; in the assay on OVCAR-5 ovarian, 81.9%; with OVCAR-4 ovarian, 102%; with SK-OV-3 ovarian it was 104%; in the assay on OVCAR-3 ovarian it was 96.7%; with HS 578T breast it was 83.2%. Also, the growth in the assay with NCI/ADR-RES ovarian is 82.7%.

Turning to `NC(=N\N=C/Cc1ccccc1)/C(N)=N\N=C\Cc1ccccc1`, the growth with SK-MEL-2 melanoma is 108%; in the assay on EKVX NSCLC, 110%; in the assay with SN12C renal, 102%; in the assay with UO-31 renal, 91.2%; in the assay on TK-10 renal, 110%; with ACHN renal, 94.8%. Besides, the growth in the assay with CAKI-1 renal is 102%; in the assay with A498 renal it was 90.1%; in the assay with CCRF-CEM leukemia, 95.8%; with MOLT-4 leukemia it was 100%; in the assay on SR leukemia, 81.5%; in the assay on RPMI-8226 leukemia it was 101%. The growth in the assay on OVCAR-8 ovarian is 107%; with OVCAR-5 ovarian, 98.8%; in the assay with OVCAR-4 ovarian it was 100%; in the assay on SK-OV-3 ovarian it was 113%; with IGROV1 ovarian, 119%; in the assay on OVCAR-3 ovarian, 110%. For the same compound, the growth in the assay with HS 578T breast was 105%; in the assay with NCI/ADR-RES ovarian, 103%.

`O=C1C=CC(=O)N1c1ccccn1`: the growth is 109% in the assay with SK-MEL-2 melanoma; 118% in the assay with EKVX NSCLC; 96.2% with SN12C renal; 97.1% in the assay on UO-31 renal; 113% in the assay on TK-10 renal; 97.4% with ACHN renal. For the same compound, the growth with CAKI-1 renal is 104%; with A498 renal, 95.8%; in the assay with CCRF-CEM leukemia it was 105%; in the assay with MOLT-4 leukemia, 66.6%; in the assay with SR leukemia, 79.4%; with RPMI-8226 leukemia, 113%. Further, the growth in the assay on OVCAR-8 ovarian is 111%; with OVCAR-5 ovarian, 97.9%; in the assay on OVCAR-4 ovarian, 100%; in the assay on SK-OV-3 ovarian it was 115%; in the assay on IGROV1 ovarian it was 113%; in the assay on OVCAR-3 ovarian, 119%. Moreover, the growth in the assay with HS 578T breast was 97.4%.

Take `COC(=O)C1=CCC(n2cnc3c(N)ncnc32)O1` (stereo unspecified): the growth is 94.5% with SK-MEL-2 melanoma; 101% in the assay with EKVX NSCLC; 103% with SN12C renal; 91.5% in the assay on UO-31 renal; 104% with TK-10 renal; 110% in the assay on ACHN renal. The growth in the assay with CAKI-1 renal is 75.1%; with A498 renal it was 116%; in the assay with CCRF-CEM leukemia, 98.8%; in the assay with MOLT-4 leukemia, 91.3%; with SR leukemia, 102%; in the assay on RPMI-8226 leukemia, 118%. Further, the growth in the assay with OVCAR-8 ovarian is 96.3%; in the assay with OVCAR-5 ovarian it was 109%; with OVCAR-4 ovarian, 106%; in the assay on SK-OV-3 ovarian, 108%; in the assay with IGROV1 ovarian, 109%; with OVCAR-3 ovarian, 106%. Also, the growth in the assay with HS 578T breast was 110%; with NCI/ADR-RES ovarian, 95.4%.
